High-throughput results from PubChem BioAssay.
Pf growth 96h: P. falciparum growth inhibition at 96 hours. P. falciparum luciferase reporter growth, 96 h. Potency, µM (titrated, usually from 28.7 µM), for inactives: at the top dose activity change, negative = inhibition, hits mostly inhibitors. actives 6.9% (n = 320,000); further: potency means the concentration at half of the fitted maximal effect; on the % scale 0 is the no-effect control and ±100 the full control effect
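Two parasite generations (96 h, 37 C, 5% CO2) of compound exposure in infected erythrocytes (0.05% parasitemia, 2% hematocrit). Luciferase-reporter P. falciparum; decreased luminescence indicates inhibited growth, aimed at apicoplast-acting delayed death.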
Pf growth 48h: P. falciparum growth inhibition at 48 hours (one generation); P. falciparum luciferase growth in erythrocytes, 48 h; Potency, µM (top dose mostly 28.7 µM), inactives show at the highest dose activity change, negative = inhibition, hits mostly inhibitors; actives 5.9% (n = 310,000); AID 504832; further: potency means the concentration at half of the fitted maximal effect; on the % scale 0 is the no-effect control and ±100 the full control effect
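Erythrocytes infected with P. falciparum carrying an integrated firefly luciferase reporter (2% hematocrit, 0.1% parasitemia final) were exposed to compounds in RPMI 1640 with 0.5% Albumax at 37 C, 5% CO2. Growth inhibition was scored as reduced luminescence.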
Shiga inhibitor: blocks Shiga toxin action in Vero cells; actives 9.2% (n = 290,000); Vero cells, Shiga toxin protein synthesis inhibition reporter; inhibition, % at 38.7 µM; in the data active means inhibition mostly above about 28%, no sharp cut-off; inactive means mostly below about 43%; further: 0% is about no effect
CHX counter: affects cycloheximide protein synthesis inhibition readout, counter-screen; cell reporter, cycloheximide protein synthesis inhibition counterscreen; max response, %; actives 12% (n = 300,000); AID 2314; in the data active means max response mostly above about 13%, no sharp cut-off; inactive means mostly below about 14%; further: read at 38.3 µM for the half of the compounds with a filed dose; 0% is about no effect
An asterisk follows results filed as active; i = inactive; ? = inconclusive; . = no result shown. Only some compounds are listed: those with a hit (about 21% of all), similar ones and a draw of the others. Unless noted, the call rests on the fitted dose curve; in most records, active means well fitted inhibition curve with a large enough effect; inconclusive means small, poorly fitted or top-dose-only effect, or another doubt; inactive means no such curve, though single readings can be large or run the other way.

SMILES	Pf growth 96h	Pf growth 48h	Shiga inhibitor	CHX counter
Cc1ccc(-c2nnc(Nc3ccc4c(c3)OCO4)c3ccccc23)cc1S(=O)(=O)NCCO	?	3.3µM*	-4	2
COc1ccccc1/C=C/C=C1\Oc2c(ccc(O)c2CN(C)C)C1=O	?	2.6µM*	29	13*
COc1cccc(C(=O)O/N=C(\N)c2ccccn2)c1OC	215%	-20%	-6	10
CN(C)CCNc1oc(COc2ccc(-c3ccccc3)cc2)nc1C#N	.	?	-13	22
Cc1ccc(-n2c(C)cc(=O)cc2C)cc1[N+](=O)[O-]	0%	22%	-12	-5
O=C1C(Cl)=C(NC(=O)c2ccccc2)C(=O)C(Cl)=C1NC(=O)c1ccccc1	?	.	60	18*
NC(=O)c1cccnc1Nc1ccccc1F	103%	68%	28*	29*
CCNc1nc(N2CCCC2)nc(N2CCCC2)n1	5%	12µM*	33	6
CCN(CC)c1ccc(/C=N/NC(=O)OC)c(O)c1	-14%	.	64*	55*
CN(C)c1ccc(/C=N/n2c(C3CCCCC3)n[nH]c2=S)cc1	?	?	-5	-3
CCc1ccccc1NC(=O)NC1CCCCC1	?	.	13	14*
CCc1c(C(=O)Nc2ccc(C)c(C)c2)[nH]c(C)c1C(C)=O	3%	-10%	84*	40*
Cc1cc(/C=C(\C#N)C(=O)Nc2ccccc2)c(C)n1-c1cccnc1	?	68%	62*	33*
Clc1ccc(-c2cn3cccnc3n2)cc1Cl	.	64%	61	26*
Cc1cccc(Nc2nc(C)nc3c2oc2ccccc23)c1	?	?	42	19*
CCn1cc(SCC(=O)N2CCOCC2)c2ccccc21	34%	62%	68*	30*
COc1ccc(CNC(=O)C(c2ccncc2)N(C(=O)Cc2cccs2)c2ccccc2)cc1 (stereo not drawn)	13µM*	6%	-8	-1
Cc1cccc(-n2nnc(C(=O)NCc3ccccc3)c2N)c1	30%	19%	30	12*
COc1ccc(CNC(=O)[C@H](C)NC(=O)C2CCN(C(=O)[C@H](CCSC)NC(=O)OC(C)(C)C)CC2)cc1	-12%	-18%	0	-1
COc1ccc(CCNC(=O)CC2SC(=NCCC(C)C)NC2=O)cc1OC (stereo not drawn)	?	-21%	-11	-4
Cc1cccc(C(=O)N[C@H](C(=O)Nc2nc3ccc(S(C)(=O)=O)cc3s2)C(C)C)c1	?	?	-3	8
Cc1cc(NC(=O)c2ccccc2Cl)ccc1NC(=O)c1ccccc1Cl	142%	3%	.	-2
CC(CN1CCCCC1)C(=O)NNC(=O)C12CC3CC(CC(C3)C1)C2 (stereo not drawn)	12µM*	30%	-8	15
COc1cc(C(=O)OCC(=O)Nc2ccc(OC(F)F)cc2)cc(OC)c1OC	0%	7%	31	4
CCOC(=O)Cn1cc(C#N)c2cccc(CC)c21	0.74µM*	?	-8	-4
SMILES	Pf growth 96h	Pf growth 48h	Shiga inhibitor	CHX counter
COc1ccc2cc(C(=O)C3CCCN(C(=O)c4cnn(C(C)C)c4)C3)ccc2c1 (stereo not drawn)	?	25%	-2	11
COCCNC(=O)CN(C(=O)Cn1nnc2ccccc21)c1ccccc1C	13%	11%	-2	-3
Cc1ccc(OCCOC(=O)Nc2ccccc2)cc1	1%	1%	24	12
CCCCOCCCNC(=O)COc1ccccc1	5%	13%	-8	-2
COCCN(CCOC)c1nc(-c2ccc(Cl)cc2)nc2ccccc12	?	0%	-23	7
Cc1ccc(-n2c(C)nc3c(cnn3-c3ccc(C)c(C)c3)c2=O)cc1C	50%	.	-10	-5
CC1CN(C(=O)CCS(=O)(=O)c2ccccc2)CC(C)O1 (stereo not drawn)	25%	25%	26	17
O=C(CSc1nnnn1-c1cccc(F)c1)NC1CCCCC1	20%	9%	.	.
Cc1ccc(S(=O)(=O)N(C)CC(=O)N2CCCCCCC2)cc1	?	9%	.	.
CC(=O)c1cccc2c(O)c(C3=Nc4ccccc4C3=O)[nH]c12	?	-39%	89*	48*
C=CCOc1ccc(C2NC(=S)NC3=C2CCc2ccccc23)cc1 (stereo not drawn)	?	?	20	25*
CN(C(=O)c1cc(S(=O)(=O)N2CCOCC2)cs1)c1ccccc1	40%	-4%	-4	-5
Cc1cccc(NC(=O)/C(C#N)=C\c2cccnc2)c1	-9%	-7%	-3	-3
CCC(=O)N/N=C/c1ccc(-c2ccc([N+](=O)[O-])cc2)o1	10µM*	-2%	-7	8
O=C1Cc2ccccc2C(=O)N1c1ccccc1	42%	21%	-1	-5
CCn1c(CCNC(=O)c2ccc(Cl)c(Cl)c2)nnc1SCCOc1ccc(OC)cc1	10µM*	?	12	1
O=C1/C(=C/c2ccc(C(=O)O)cc2)CCC/C1=C\c1ccc(C(=O)O)cc1	1.5µM*	2.1µM*	-1	-3
Cc1ccsc1C(=O)Nc1nc2ccccc2[nH]1	-99%	152%	75*	28*
Cc1ccc(S(=O)(=O)N/N=C\c2cn(-c3ccccc3)nc2-c2ccccc2)cc1	3%	56%	31	20*
CCOC(=O)N1CCN(C(=O)CNC(=O)c2nn(-c3ccc(OC)cc3)c(=O)c3ccccc23)CC1	56%	-5%	21	18*
O=C(Nc1cc(S(=O)(=O)N2CCCCC2)ccc1N1CCCCC1)c1ccncc1	8.3µM*	9.3µM*	-12	-2
COc1ccc(NC(=O)c2ccc(S(=O)(=O)N3CC(C)CC(C)C3)cc2)cc1S(N)(=O)=O (stereo not drawn)	-28%	-25%	.	.
O=[N+]([O-])c1ccccc1/C=N/Nc1nnc(-c2ccccc2)c(-c2ccccc2)n1	45%	34%	-13	-7
CCOc1cc(C#N)ccc1OCC(=O)N1CCN(C(=O)c2cccs2)CC1	-30%	?	.	.
COc1ccc(/C=N/NC(=O)c2cc(-c3ccc4c(c3)OCO4)n[nH]2)cc1OC	12µM*	?	9	29*
SMILES	Pf growth 96h	Pf growth 48h	Shiga inhibitor	CHX counter
CCc1cccc(NS(=O)(=O)c2c(C)nc3sc(CC)nn3c2=O)c1	?	28%	-1	-1
CCCn1nc2ccccc2c1P(=N)(N1CCOCC1)N1CCOCC1	12µM*	12%	16	12
CCc1noc(C)c1C(=O)N1CCCSC1=Nc1ccccc1C(C)C	6.6µM*	15µM*	.	.
CN(C)C(=O)COc1ccc2c3c(c(=O)oc2c1)CCCC3	9.3µM*	19%	.	-1
COCCN1C(=O)/C(=C/c2ccc(N3CCCC3)cc2C)SC1=S	116%	27%	-12	-1
COc1ccc(-c2nc(C)ncc2-c2ccc(Cl)cc2)c(O)c1	3.7µM*	4.7µM*	-3	-1
C=CCN1C(=S)CC(c2ccccc2)=Nc2ccccc21	?	?	-8	1
CCOC(=O)C1(Cc2cccc(F)c2)CCN(Cc2cnn(CC)c2)CC1	2%	-1%	5	-2
CN(CC(=O)Nc1cc(Cl)cc(Cl)c1)Cc1cccs1	-3%	-17%	25	-5
